High-throughput results deposited in PubChem BioAssay by National Center for Advancing Translational Sciences (NCATS).
Sampled rows, rich in hits. Any-hit rate of the full collection: about 21%.
Shiga inhibitor – blocks Shiga toxin action in Vero cells; Vero cells, Shiga toxin protein synthesis inhibition reporter; inhibition, % at 38.7 µM; hit rate 9.2% among 290,000; AID 2315; in the data active = inhibition mostly above about 28%, no sharp cut-off; inactive = mostly below about 43%; note: 0% is about no effect
HCV inh – HCV inhibition; Potency, µM (doses to about 41.8 µM), for the others: top-dose activity change, negative = inhibition, usual class: inhibitors; hit rate 3.4% among 340,000; Huh7.5.1 HCVcc-Cre infection, luciferase reporter, 44 h; note: potency is the fitted concentration of half-maximal effect; % is set by controls: 0 for no effect and ±100 for the full control effect
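1,000 cells/well; 4 h culture; + compound; + HCVcc-Cre (~0.5 moi); 44 h; luciferase substrate, RT 15 min; read 15 sec.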
CHX counter – affects cycloheximide protein synthesis inhibition readout, counter-screen; cell reporter, cycloheximide protein synthesis inhibition counterscreen; max response, %; hit rate 12% among 300,000; in the data active = max response mostly above about 13%, no sharp cut-off; inactive = mostly below about 14%; note: read at 38.3 µM for the half of the compounds with a filed dose; 0% is about no effect
Pf growth 48h – inhibits P. falciparum growth in the first generation, 48 h | hit rate 5.9% among 310,000 | Potency, µM (series often up to 28.7 µM), for the others: at the highest dose activity change, negative = inhibition, actives largely listed as inhibitors | P. falciparum luciferase growth in erythrocytes, 48 h; note: potency is the fitted concentration of half-maximal effect; % is set by controls: 0 for no effect and ±100 for the full control effect
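Firefly luciferase activity from engineered P. falciparum reports growth; inhibitors lower the luminescent signal. Cultures contained 2% hematocrit erythrocytes at 0.1% final parasitemia.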
Pf growth 96h – inhibits malaria parasite growth, 96 h. P. falciparum luciferase reporter growth, 96 h. Potency, µM (top dose mostly 28.7 µM), for the others: top-dose activity change, negative = inhibition, actives largely listed as inhibitors. hit rate 6.9% among 320,000. AID 504834; note: potency is the fitted concentration of half-maximal effect; % is set by controls: 0 for no effect and ±100 for the full control effect
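Compounds incubated with erythrocytes infected by luciferase-expressing P. falciparum (2% hematocrit, 0.05% parasitemia final) for 96 hours, 37 C in 5% CO2. Growth inhibition scored as decreased luciferase luminescence.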
HCMV inh – blocks human cytomegalovirus replication | HFF cells, HCMV-luciferase reporter, 72 h; active compounds read low | activity change, negative = inhibition, % at 57.5 µM | hit rate 4.5% among 410,000 | AID 1259415; in the data active = activity change below about -60%; inconclusive = no clear call, values can overlap the other calls; inactive = above about -39%; note: % is set by controls: 0 for no effect and ±100 for the full control effect
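Human foreskin fibroblasts infected with luciferase-reporter HCMV at MOI 1 PFU/cell, compounds at two doses. Luciferase measured 72 h post infection; normalized to buffer-only basal and Salinomycin (10uM) controls.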
Active calls of the source: *; ? = inconclusive; / = no result given; + = active, no number. Unless noted, calls come from the whole dose curve; as a rule, active = well fitted inhibition curve with a large enough effect; inconclusive = small, poorly fitted or top-dose-only effect, or another doubt; inactive = no such curve, though single readings can be large or run the other way.

SMILES	Shiga inhibitor	HCV inh	CHX counter	Pf growth 48h	Pf growth 96h	HCMV inh
CCn1cc(C(=O)NCc2ccco2)c(=O)c2cc(F)c(N3CCN(C(=O)c4ccco4)CC3)cc21	-1	?	0	7.4µM*	24%	5
Cc1noc(C)c1C(=O)Nc1ccc(F)c(F)c1	-22	-11%	-4	/	56%	-27
Cc1nc(SCC(=O)NCC2CCCO2)c2cc(-c3ccccc3)sc2n1 (centres undefined)	/	?	/	?	12%	?
OC(CN1CCOCC1)Cn1c2ccccc2c2ccccc21 (centres undefined)	-6	7%	5	?	-18%	6
O=C(N/N=C/c1cccc2ccccc12)c1ccncc1	15	8%	14	39%	?	37
CN(C(=O)c1cccc(NC(=O)Cc2cccc([N+](=O)[O-])c2)c1)C1CCCC1	/	?	/	/	/	-18
O=C(NC1CCCCC1)C(c1ccc2ncccc2c1)N(Cc1ccc(F)cc1)C(=O)c1ccc2c(c1)OCCO2 (centres undefined)	14	?	-3	?	10µM*	-40
Cc1ccc(NCC(=O)Nc2ccc(F)c(Cl)c2)cc1S(=O)(=O)N1CCOCC1	/	/	/	/	/	-61*
CCS(=O)(=O)n1nc(-c2ccc(Cl)cc2)nc1SC	87*	1%	62*	58%	232%	11
O=C(CSc1ncccn1)NCc1ccc(Cl)cc1	73*	3%	49*	121%	200%	17
COc1ccc(S(=O)(=O)NCc2cccnc2)c(Cl)c1Cl	/	/	/	/	/	12
CC(C)c1ccc(OCc2nc(-c3ccccn3)no2)c(Br)c1	67*	13µM*	46*	164%	49%	118
O=C(COC(=O)c1ccc(N2CCOCC2)c([N+](=O)[O-])c1)Nc1ccc2c(c1)OCO2	19	4%	-5	12%	24%	-14
CSc1nc(-c2ccco2)nn1C(=O)c1ccco1	-15	-3%	-4	0%	-9%	27
CN(C)/C=C1\C(=O)Nc2ccccc21	24	11%	9	4%	/	-3
COC(=O)c1ccc(CNC(=O)COC(=O)c2cccs2)cc1	/	-24%	/	/	/	20
O=C(c1ccc2oc(CCc3ccccc3)nc2c1)N1CCC(O)CC1	75*	8%	52*	153%	4%	56
Cc1nc(C)c(C(=O)NNC(=O)Nc2ccc(Cl)cc2)s1	-15	14%	2	8%	33%	9
Cc1cc(C)cc(N(CC(=O)NC2CCCC2)S(=O)(=O)c2c(C)[nH]c(=O)[nH]c2=O)c1	-9	14%	-2	-12%	1%	2
O=C(CN1C(=O)NC2(CCCC2)C1=O)Nc1cc(S(=O)(=O)N2CCCCC2)ccc1Cl	/	-1%	/	/	/	-2
Nc1ncnc(Nc2ccc(F)cc2)n1	31	31%	10	9%	6%	-26
COc1ccc(NC(=S)N(Cc2ccccn2)Cc2ccccc2Cl)cc1	28	13%	-4	?	?	4
Cc1cc(S(=O)(=O)N2CCCCC2CCNC(=O)C(=O)NCc2cccnc2)ccc1F (centres undefined)	/	-2%	/	?	13µM*	-26
O=C(NCCc1ccc(F)cc1)NC12CC3CC(CC(C3)C1)C2	120*	-3%	64*	119%	-36%	138
COc1ccc(N2CCN(C(=O)Cc3c(C(=O)O)c(C)cn3C)CC2)cc1	/	/	/	/	/	-7
SMILES	Shiga inhibitor	HCV inh	CHX counter	Pf growth 48h	Pf growth 96h	HCMV inh
Nc1nc2nn(-c3ccccc3)nc2c(=O)[nH]1	26	15%	-2	13%	139%	1
COc1ccccc1C(=O)Nc1cccc(S(=O)(=O)N2CCCC2)c1	-12	?	-1	-2%	-17%	16
COC(=O)Nc1nc2c(s1)CCCC2	36*	-20%	28*	46%	/	21
CCOc1ccc(/C=C/C(=O)c2ccc(-c3ccccc3)cc2)cc1	13	29%	2	9%	22%	-61*
COc1ccc(-n2c(C)cc(-c3csc(NC(=O)c4ccc(S(=O)(=O)N(C)C)cc4)n3)c2C)cc1	-3	?	-2	?	12µM*	-12
CCOc1nc(NCc2ccco2)nc(Nc2ccccc2F)n1	+	-14%	27*	129%	?	66
O=[N+]([O-])c1ccc(/C=N/Nc2nc(NCc3ccccc3)nc(N3CCOCC3)n2)cc1	-8	-23%	7	13µM*	16%	-12
O=S(=O)(Nc1nc2ccc(Cl)cc2s1)c1cccs1	17	20%	5	4%	5%	/
COc1ccc(C(CCNCc2ccc(F)cc2)c2ccc(F)cc2)cc1 (centres undefined)	-26	?	-8	4.7µM*	?	?
Cc1nn(-c2ccccc2)c(C)c1/C=N/NC(=O)c1cc(-c2ccc(Br)s2)[nH]n1	-5	?	-1	-8%	-9%	-28
Cc1ccccc1-c1cc(C(=O)Nc2sc(C)c(C)c2C(N)=O)c2ccccc2n1	-16	4.5µM*	-4	?	/	-23
O=C(Cc1ccc(Cl)cc1)NCC(=O)N1CCCCCC1	12	11%	-1	?	12µM*	25
CCOc1ccc(NC(=O)N2CCc3ccccc3C2)cc1	58*	0%	48*	50%	?	81
CCCCN1C(=S)NC[C@@H]1Cc1cccc2ccccc12	60*	-2%	18*	-10%	?	24
O=C(Nc1cccnc1)c1ccc(Br)c(S(=O)(=O)N2CCCC2)c1	10	?	3	13µM*	?	4
CC(=O)Nc1ccc(NC(=O)COc2ccc(Br)cc2C)cc1	-10	-7%	8	15%	-11%	-17
O=C(NCc1ccc(F)cc1)C1(S(=O)(=O)c2ccc(Cl)cc2)CC1	4	2%	-2	25%	-16%	-35
CC1CCN(C(=O)C2CCN(S(=O)(=O)c3ccc(-n4cnnn4)cc3)CC2)CC1	-3	0%	-4	-1%	3.7µM*	-23
Fc1ccccc1-c1nc(NCc2ccco2)c2ccccc2n1	-8	-25%	-2	?	-6%	-81*
O=C(NCc1ccncc1)C(=O)Nc1nc(C23CC4CC(CC(C4)C2)C3)cs1	-9	?	-2	-11%	-11%	?
CC1=C(c2ccc(C)c(C)c2)S(=O)(=O)N=C1N1CCC(C(=O)N2CCC(C(N)=O)CC2)CC1	/	/	/	/	/	11
CC(=O)c1ccc(S(=O)(=O)NCCc2cn3ccc(C)cc3n2)cc1	/	10%	/	/	/	9
